Casp6 inh = inhibitors of human caspase-6; P55212; purified caspase-6, Z-VEID-R110 cleavage fluorescence; inhibition, % at 12.5 µM; 0.53% of 350,000 active;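 active = mean inhibition across replicates at least about 35%, with every replicate also reaching that limit, limit read from the data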;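 note: 0% = median of neutral control wells and 100% = no fluorescence left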
MBD2 inh = blocks human MBD2 binding to methylated DNA. AID 686964. TR-FRET, MBD2 binding to methylated oligonucleotide. Q9UBB5. inhibition, % at 4.4 µM. 0.31% of 370,000 active; in the data active = inhibition above about 13%
Target sequence (Q9UBB5 whole entry, looked up): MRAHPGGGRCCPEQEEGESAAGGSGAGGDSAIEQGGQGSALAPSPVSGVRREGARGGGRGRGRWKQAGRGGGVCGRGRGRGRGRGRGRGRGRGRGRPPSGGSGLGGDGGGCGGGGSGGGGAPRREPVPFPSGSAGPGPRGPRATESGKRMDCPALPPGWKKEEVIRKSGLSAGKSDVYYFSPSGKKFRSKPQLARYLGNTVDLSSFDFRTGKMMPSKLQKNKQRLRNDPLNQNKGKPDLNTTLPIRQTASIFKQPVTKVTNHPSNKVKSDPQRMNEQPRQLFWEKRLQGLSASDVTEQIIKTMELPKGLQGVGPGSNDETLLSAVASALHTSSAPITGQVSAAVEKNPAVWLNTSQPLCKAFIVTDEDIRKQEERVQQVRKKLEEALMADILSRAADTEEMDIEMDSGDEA
LEDGF integ inh = blocks HIV-1 LEDGF/p75-dependent DNA integration. TR-FRET IN-LEDGF/p75 DNA integration, Eu/Cy5. inhibition, % at 3.7 µM. 0.64% of 370,000 active. AID 743269;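 active = inhibition above the screen-wide mean plus 3 SD, cut at about 13% in these data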;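 note: signal is the Cy5 over europium emission ratio at 671 and 618 nm; 0% = plate median of compound wells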
UHRF1 MBD2 ctr = human UHRF1 methylated DNA binding inhibitors; inhibition, % at 4.4 µM; 0.75% of 370,000 active; UHRF1 binding to methylated oligo, TR-FRET; Q96T88; AID 687016; in the data active = inhibition above about 21%;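 note: UHRF1 SRA domain binding a hemimethylated CpG hairpin DNA probe; 0% = median of test compound wells and 100% = reference inhibitor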
IN multimer up = counter-screen for LEDGF/p75 integration inhibitors: HIV-1 integrase multimerization activators | TR-FRET HIV-1 integrase multimerization, biochemical | 17% of 2,000 active | activation, % at 7.7 µM | shares compounds with LEDGF integ inh; in the data active = activation above about 8.9%
TRFRET interf = optically interferes with TR-FRET readout in LEDGF counter-screen. shares compounds with LEDGF integ inh. TR-FRET optical interference counterscreen, HIV-1 IN multimerization. inhibition, % at 7.7 µM. 2,000 tested, under 10 active. AID 1053135;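 active = inhibition above the mean over all tested compounds plus 3 SD, which no compound reached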;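 note: 0% = integrase with antibodies and DMSO and 100% = antibodies without integrase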
IN-LEDGF confirm = LEDGF/p75-dependent HIV-1 integration inhibition, confirmation. shares compounds with LEDGF integ inh. TR-FRET LEDGF/p75-dependent HIV-1 integration, biochemical. inhibition, % at 3.7 µM. 36% of 2,000 active. AID 1053136; in the data active = inhibition above about 14%
* marks the source's active call; other numbers are inactive results; . = no result shown. Sampled rows, rich in hits. Any-hit rate of the full collection: about 1.4%.

SMILES	Casp6 inh	MBD2 inh	LEDGF integ inh	UHRF1 MBD2 ctr	IN multimer up	TRFRET interf	IN-LEDGF confirm
COc1ccc(CN(C)C[C@H]2Oc3c(NS(=O)(=O)c4ccc(F)cc4)cccc3C(=O)N([C@H](C)CO)C[C@H]2C)cc1	1.2	.	.	.	.	.	.
CC1(C)OC(C)(C)/C(=C/Nc2ccc(O)cc2)C1=O	.	3.5	21.1*	5.5	44.6*	-158.3	31.0*
CO[C@H]1CN(C)C(=O)c2cc(NC(=O)C3CC3)ccc2OC[C@@H](C)N(C(=O)c2ccccc2)C[C@H]1C	0.4	.	.	.	.	.	.
CN(CCc1ccccc1)C(=O)c1ccc(NC(=O)Cc2cccc(NC(=O)C3CCN(C(=O)c4ccccc4)CC3)c2)cc1	-1.9	-0.7	21.1*	0.6	-2.6	13.0	0.8
COc1cccc(C(=O)Nc2ccc3c(c2)OC[C@H](C)NC[C@@H](C)[C@H](OC)CN(C)C3=O)c1	1.3	.	.	.	.	.	.
Cc1nnc(N/N=C/c2ccccc2F)n1N	8.3	-2.3	55.7*	7.5	0.9	-3.4	-3.9
COC(=O)c1ccc(NC(=S)N2CCN(Cc3ccccc3Cl)CC2)cc1	-0.1	0.2	75.6*	1.1	0.3	-1.4	-10.2
O=C1CSc2ccccc2N1Cc1ccc(F)cc1	2.4	-1.3	38.4*	-2.9	1.5	-5.2	-5.4
CN(C)c1ccc(NC(=O)CSc2nnc(-c3ccco3)c(-c3ccco3)n2)cc1	2.0	-2.1	11.0	-10.3	.	.	.
O=C(O)c1ccccc1-c1ccc(/C=C/c2cc(C(F)(F)F)[nH]c(=O)n2)o1	3.6	-9.7	5.4	-18.2	.	.	.
O=C(CSc1ccccc1)Nc1cccc(NC(=O)c2ccco2)c1	2.0	6.3	16.4*	-0.3	0.9	-4.7	-8.8
c1ccc(Cc2c(C3CCCCC3)nc3c4ccccc4ccn23)cc1	0.2	5.9	-0.7	20.0	.	.	.
O=C(NCCNC(=O)c1ccccc1O)c1ccccc1O	0.7	-1.4	-0.4	-0.8	.	.	.
CCCNC(=O)Nc1ccc2c(c1)OC[C@H](C)N(Cc1ccc(-c3ccccn3)cc1)C[C@@H](C)[C@@H](OC)CN(C)C2=O	-2.2	.	.	.	.	.	.
Cc1ccc(/C=C2\C(=N)N3N=C(CC(=O)N4CCCCC4)SC3=NC2=O)cc1	1.6	-2.6	4.5	5.6	.	.	.
N#Cc1nc(-c2ccc(F)cc2)oc1NCc1ccccc1	-3.3	6.7	14.9*	0.0	-2.1	7.8	-1.7
CC1(C)S[C@@H]2[C@H](NC(=O)[C@H](N)c3ccc(O)cc3)C(=O)N2[C@H]1C(=O)O	0.9	2.0	15.2*	7.8	6.0	-30.3	42.7*
COc1ccc(S(=O)(=O)N(C)C[C@H]2OCCCC[C@@H](C)Oc3ccc(NS(=O)(=O)c4c(C)noc4C)cc3C(=O)N([C@@H](C)CO)C[C@@H]2C)cc1	1.2	.	.	.	.	.	.
Oc1ccc(-c2csc(Nc3ncccn3)n2)cc1O	19.8	2.2	16.5*	8.9	26.5*	-133.6	6.4
CC1CCN(C(=O)c2[nH]cnc2C(=O)NC2CCN(C(=O)OC(C)(C)C)CC2)CC1	-2.4	3.7	16.8*	1.7	-0.9	4.8	-0.6
CC1=NN(c2ccc(C)c(C)c2)C(=O)C1C(c1cccc(O)c1)C1C(=O)N(c2ccc(C)c(C)c2)N=C1C (configuration not stated)	.	9.4	41.8*	6.9	-1.0	3.5	-0.1
C=CCNC(=S)N1N=C(c2ccco2)CC1c1ccco1 (configuration not stated)	3.3	-3.2	17.3*	-2.8	1.5	-7.5	6.8
CN1C(=O)c2cc(NC(=O)Cc3ccccc3)ccc2OC[C@@H]2O[C@@H](CC(=O)NC3CCC3)CC[C@@H]21	1.5	.	.	.	.	.	.
NS(=O)(=O)c1ccc(NC2=CC(=O)C(=O)c3ccccc32)cc1	68.3*	-12.0	31.9*	8.4	6.4	-22.5	61.6*
COC(=O)[C@]12CCCCC=C1N(Cc1ccco1)C(=O)[C@H](CC(=O)NCC13CC4CC(CC(C4)C1)C3)C2	5.9	-1.8	27.8*	0.8	-0.1	0.7	-7.0
Cc1ccc(NC2=CC(=O)C(=O)c3ccccc32)cc1	.	-10.5	22.9*	-7.3	9.0*	-31.9	39.5*
O=C1SC(SCc2ccccc2)=N/C1=C\c1ccco1	.	8.7	26.1*	29.2*	0.0	0.2	1.1

Screening results as filed in PubChem BioAssay.
